# PubChem BioAssay AID488969 (Vanderbilt High Throughput Screening Facility, 2010)
# Several values for one entry are separate records, joined by “and”; a condition that tells them apart may be missing. Identical values can stand only once. In all, about 110,000 compounds were measured (“z-score”: median about -0.1, highest 2% from about 2 on). Many of the other results were omitted from the sample, so the highest values are more common in it than they were. Activity calls are given as the source filed them.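 The calls were made as follows: active = z-score in the third read window above 3 or below -3; inactive = the rest.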
# Biological target: Metabotropic glutamate receptor 8 (Rattus norvegicus) (UniProt P70579)
# Sequence (P70579 whole entry, looked up): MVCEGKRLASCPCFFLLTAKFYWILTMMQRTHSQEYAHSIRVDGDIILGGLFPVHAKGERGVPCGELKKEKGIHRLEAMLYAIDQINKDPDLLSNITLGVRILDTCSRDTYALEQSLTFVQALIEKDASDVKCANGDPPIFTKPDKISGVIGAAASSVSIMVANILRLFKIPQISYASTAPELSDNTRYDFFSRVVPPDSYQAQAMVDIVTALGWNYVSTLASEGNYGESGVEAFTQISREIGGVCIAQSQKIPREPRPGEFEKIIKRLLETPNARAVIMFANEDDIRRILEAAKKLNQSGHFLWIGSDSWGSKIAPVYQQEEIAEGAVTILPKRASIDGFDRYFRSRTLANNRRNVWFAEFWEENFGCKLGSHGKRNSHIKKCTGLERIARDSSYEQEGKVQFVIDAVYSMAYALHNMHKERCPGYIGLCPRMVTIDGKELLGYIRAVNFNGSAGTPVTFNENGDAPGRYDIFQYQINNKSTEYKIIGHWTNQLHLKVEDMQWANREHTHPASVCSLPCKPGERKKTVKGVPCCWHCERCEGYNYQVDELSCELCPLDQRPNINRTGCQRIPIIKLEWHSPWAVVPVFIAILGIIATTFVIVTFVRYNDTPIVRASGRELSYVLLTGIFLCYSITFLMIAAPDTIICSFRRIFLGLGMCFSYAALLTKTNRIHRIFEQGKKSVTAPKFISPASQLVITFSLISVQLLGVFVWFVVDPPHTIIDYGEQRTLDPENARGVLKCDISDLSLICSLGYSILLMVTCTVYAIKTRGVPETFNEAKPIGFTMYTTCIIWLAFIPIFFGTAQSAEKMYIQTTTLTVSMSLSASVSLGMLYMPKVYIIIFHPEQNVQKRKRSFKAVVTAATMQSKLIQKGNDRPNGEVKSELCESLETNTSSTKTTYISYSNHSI
# Assay: rat mGluR8 modulators via GIRK flux, primary screen, cell-based, thallium flux, HTS (AID 488969)
# Conditions: HEK293 rat mGluR8, GIRK (G protein-gated inwardly rectifying potassium channel) thallium flux, FluoZin2; at 10 µM; stronger effect = higher value; submaximal glutamate (EC20) added with thallium
row,Structure (SMILES),z-score
1,COc1cccc(C2=NOC(C(=O)Nc3ccccc3SC)C2)c1 (configuration not stated),-0.115
2,COc1ccc(CCC(=O)NCc2cnn(C)c2)cc1,3.37 (active)
3,O=C(N/N=C/C=C/c1ccccc1)c1ccccc1Br,-0.846
4,Cc1cc(C)cc(NC(=O)CN(C)S(=O)(=O)c2cnc[nH]2)c1,-0.129
5,CCCN=CC1=C(O)CC(c2ccccc2)CC1=O (configuration not stated),-0.493
6,COc1ccc(C2CC(c3ccc(Cl)c(Cl)c3)Nc3nc(N)nn32)cc1 (configuration not stated),3.08 (active)
7,CCOc1ccc(NC(=O)CCCN2C(=S)NC(C)(C)CC2C)cc1 (configuration not stated),-0.466
8,Cc1ccc(C)c(NC(=O)CCC(=O)NNC(=O)c2cccc([N+](=O)[O-])c2)c1,0.265
9,COc1nc(N/N=C/c2ccc(-c3ccccc3[N+](=O)[O-])o2)nc(N2CCOCC2)n1,-0.309
10,O=C(CSc1ccsc1[N+](=O)[O-])N1CCN(c2ccccc2)CC1,-0.247
11,CC(C)n1c(CCC(=O)O)ccc1-c1ccccc1,2.11
12,O=C(Nc1nc(-c2ccccc2)cs1)c1cccs1,-0.61
13,CCc1ccc(NC(=O)CSc2nc3n[nH]c(C)c3c(=N)n2-c2cccc(OC)c2)cc1,0.339
14,COc1ccc(S(=O)(=O)Nc2ccccc2C(=O)NCc2ccco2)cc1,-0.614
15,CCSc1nnc(NC(=O)c2cccc3ccccc23)s1,-0.316
16,O=C(Nc1ccc(F)cc1)c1ccc(-n2ccnc2)nc1,-0.238
17,CCOC(=O)CC1=CSC2=NS(=O)(=O)CCN12,-0.784
18,CCOc1ccc2cc(C(=O)c3ccccc3)c(=O)oc2c1,-0.201
19,COC(=O)c1sccc1NC(=O)CSc1ccccc1NS(=O)(=O)c1cc(Cl)ccc1Cl,8.63 (active)
20,CCCCCCN1N=C(C)C(C(=O)c2ccc(Cl)cc2)C1=O (configuration not stated),0.521
21,Cn1c(SCC(=O)c2cc3ccccc3o2)nnc1-c1ccccc1,4.93 (active)
22,N#Cc1c2n(c(=O)[nH]c1=O)CCCCC2,-0.0381
23,Cc1cc(C)c(S(=O)(=O)N(C)CC(=O)N2CCCCC2)c(C)c1,0.255

row,Structure (SMILES),z-score
1,O=C(NCC(=O)N1CCN(c2ncccn2)CC1)c1cccs1,0.235
2,CCOC(=O)CN(C(=O)CSc1nnc(CNc2ccc(F)cc2)n1CC)c1ccc(F)cc1,-0.599
3,CCOC(=O)CSc1nc2cc(C(=O)NCc3ccco3)ccc2c(=O)n1C1CCCCC1,0.724
4,Cc1cccc(NC(=O)CSc2nnc([C@@H]3CCCN3C(=O)OC(C)(C)C)o2)c1C,1.54
5,CCN1C(=O)CC(N2CCC(Cc3ccccc3)CC2)C1=O (configuration not stated),-0.239
6,N#CNC(=Nc1cccc(F)c1)SCc1cccc(F)c1,-0.141
7,CC(C)(C)c1nnc(N/N=C/c2ccc(Br)cc2)n(N)c1=O,0.0626
8,O=C(Nc1ccon1)c1ccc(Br)o1,-0.216
9,CCc1ccc(-c2nc(CN3CCCC(C(=O)NCCc4ccc(OC)c(OC)c4)C3)c(C)o2)cc1 (configuration not stated),2.2
10,Cc1ccc(NC(=O)CCC(=O)NNC(=O)COc2ccccc2)c(C)c1,-0.385
11,COc1cc(OC)c(NC(=O)CCNC(=O)Cn2ccc3ccccc3c2=O)cc1Cl,-0.293
12,Cc1ccc(/C=N/NC(=O)c2cccc([N+](=O)[O-])c2)o1,-0.121
13,Cc1ccc(S(=O)(=O)n2cnc3cc([N+](=O)[O-])ccc32)c(C)c1C,-0.143
14,CN(CC(=O)Nc1ccccc1Br)Cc1nc2ccccc2c(=O)[nH]1,0.733
15,NC(=O)CSc1nnc(-c2ccc(S(=O)(=O)N3CCCC3)cc2)o1,-0.271
16,CC1CCN(c2oc(-c3ccccc3F)nc2C#N)CC1,2.57
17,O=c1[nH]c(CS(=O)(=O)c2ccccc2)nc2ccccc12,3.08 (active)
18,COc1cccc(C(=O)N2CCN(S(=O)(=O)Cc3ccccc3)CC2)c1OC,1.15
19,CCOCCCNC(=O)/C(C#N)=C/c1ccc(-c2ccc(S(=O)(=O)N3CCOCC3)cc2)o1,2.32
20,C=CCn1c(N)c(C(=O)NCc2ccco2)sc1=S,0.688
21,Cc1cccc(OCCNc2cc(N3CCN(CCO)CC3)ccc2[N+](=O)[O-])c1,-0.0985
22,O=C1C=C(c2ccccc2)C(=O)N1Nc1ccccc1,0.219
23,O=C(Nc1ccc2c(c1)OCCO2)NC12CC3CC(CC(C3)C1)C2,2.32

row,Structure (SMILES),z-score
1,CCC(=O)NC(=S)Nc1ccc(NC(=O)COc2ccc(Cl)c(C)c2)cc1,-0.0852
2,Cc1onc(-c2ccccc2Cl)c1C(=O)N1CCc2ccccc2C1,-0.95
3,Cn1c(C(=O)NCCCN2CCN(c3ccccc3F)CC2)cc2c(=O)[nH]c3ccccc3c21,-0.0771
4,O=C(Nc1nnc(N2CCCCCC2)s1)c1cc(-c2ccc(Br)cc2)on1,-0.0797
5,CS(=O)(=O)N(CC(=O)N1CCN(c2ccccc2)CC1)c1ccc(Cl)c(C(F)(F)F)c1,-0.0753
6,Cc1onc(-c2ccccc2Cl)c1C(=O)Nc1cccc2nsnc12,1.17
7,CC1(C)Cc2nc3sc4c(SCC(=O)NCc5ccccc5)ncnc4c3cc2CO1,2.31
8,COc1ccc(OC)c(-c2cc(C(=O)Nc3cc(C)on3)no2)c1,0.941
9,O=C(NC(=S)NCC1COc2ccccc2O1)c1ccccc1 (configuration not stated),6.58 (active)
10,Cc1ccc(/C=N/n2c(-c3ccco3)n[nH]c2=S)s1,0.259
11,CC(C)N(C(=O)Nc1ccc2nccnc2c1)C(C)C,-0.935
12,O=C(Nc1ccc(Cl)cc1)Nc1cccnc1,0.471
13,COc1cnc(-c2ccccc2)nc1Oc1cccc(C)c1C,-0.012
14,CCOC(=O)COc1c(OC)cc(Cl)cc1C1Nc2ccccc2C(=O)N1c1ccccc1 (configuration not stated),0.355
15,Cc1cccc(C)c1OCCCN1CCCC1,0.0506
16,COC(=O)C1=CNC=C(C(=O)OC)C1c1ccccc1Cl,-1.54
17,O=C(Nc1ccccc1N1CCOCC1)C1CCN(S(=O)(=O)c2cccc(C(F)(F)F)c2)CC1,-0.294
18,O=C(CSc1cccc2cccnc12)OCC(=O)c1ccccc1,0.45
19,COC(=O)/C=C/C(=O)N1CCN(c2ccccc2)CC1,-0.0929
20,CCCCn1c(-c2csc3c2CCCC3)n[nH]c1=S,6.19 (active)
21,Cc1ccc(S(=O)(=O)N(C)CC(=O)O/N=C(\N)c2ccc([N+](=O)[O-])cc2)cc1,-0.621
22,COc1ccc(Cl)cc1NC(=O)C1CC(=O)N(c2ccc(F)cc2)C1 (configuration not stated),0.0135
23,Cc1cc(C)c2c(N)c3ccccc3nc2n1,-0.0162

row,Structure (SMILES),z-score
1,CCOC(=O)N1CCN(C(=O)CN(c2cc(Cl)ccc2OC)S(=O)(=O)c2ccccc2)CC1,-0.359
2,CCC1CCCCN1S(=O)(=O)c1ccc(C(=O)Nc2nnc(-c3cccs3)o2)cc1 (configuration not stated),0.233
3,CCCC(=O)NC(=S)Nc1ccccc1N1CCOCC1,-0.0717
4,CCOC(=O)c1cccc(NC(=O)/C(=C\c2ccccc2)NC(=O)c2ccccc2Cl)c1,-0.208
5,CCOc1ccc(NC(=O)CSc2nnc(CCNC(=O)c3ccc(OC)cc3)n2CC)cc1,-0.0739
6,CCc1ccc2c(c1)c(N=NC1=NC(=O)CS1)c(O)n2C,2.09
7,Cn1c(Cc2csc(N)n2)nnc1SCC(=O)NCc1ccccc1,0.898
8,COc1ccc(-c2noc(CCC(=O)Nc3cc(Cl)c(OC)cc3OC)n2)cc1,-0.134
9,COC(=O)c1sc(NC(=S)NC(=O)c2ccccc2)nc1C,2.47
10,CCOC(=O)COc1ccc(S(=O)(=O)Nc2cccc(SC)c2)cc1,-0.28
11,Cc1ccc(OCC(=O)Nc2ccc(C)c(S(=O)(=O)N3CCCCC3)c2)c([N+](=O)[O-])n1,6.89 (active)
12,O=C(CCc1ccccc1)NNC(=O)c1ccc(NC(=O)c2ccccc2)cc1,0.0748
13,CC1CCN(c2nc3c(c(=O)[nH]c(=O)n3C)n2CCSc2nc3ccccc3o2)CC1,0.0449
14,COC(=O)c1ccc(CSc2nnc(Nc3ccc(OC)cc3)s2)o1,0.755
15,Cc1ccc2c(c1)N(C(=O)c1ccco1)C(C)(C)c1ssc(=S)c1-2,-0.788
16,COc1cc(CNCC(C)C)c(Br)cc1OCC(=O)NCc1ccccc1,0.232
17,O=C(O)CCC(=O)NNC(=O)c1cccc(Br)c1,-0.13
18,NC(=O)C1CCCN(S(=O)(=O)c2ccccc2)C1 (configuration not stated),-0.127
19,O=[N+]([O-])c1ccc(NC(=S)N2CCN(c3ccc(F)cc3)CC2)cc1,-0.0841
20,COc1cc(C)c(S(=O)(=O)N2CCOCC2)cc1C,0.136
21,CCCCOc1ccc(Cc2c(Cl)nc(SC)nc2N2CCOCC2)cc1,0.0392
22,O=C(COc1ccc(C(=S)N2CCOCC2)cc1)N1CCCC1,-0.301
23,CC(/C=C\c1cccnc1)=C/C(=O)O,-0.175 and 6.26 (active)

row,Structure (SMILES),z-score
1,COc1ccc(CC(=O)N(c2ccccc2)c2nc(C)cs2)cc1,-0.721
2,Cc1ccc(C)c(NC(=S)c2ccc3ccccc3n2)c1,0.103
3,O=C(NNC(=O)c1cnccn1)c1cccc([N+](=O)[O-])c1,-0.417
4,CN(C)/C=N/c1c(C#N)cnn1-c1ncnc2sc(-c3ccccc3)cc12,0.831
5,CCOc1ccc(NC(=O)CN2CCN(CC(=O)Nc3ccc(F)c(F)c3)CC2)cc1,-0.0841
6,COc1ccc(C(=O)N2CCC(C(=O)c3ccc(F)cc3)CC2)cc1,-1.67
7,O=C(Nc1ncc(C(F)(F)F)cc1Cl)C1COc2ccccc2O1 (configuration not stated),-0.304
8,CCOC(=O)c1cc(-c2ccc(OC(F)F)cc2)nc2nc(SC)[nH]c(=O)c12,-0.208
9,CC(CCc1ccccc1)NC(=O)C(=O)Nc1ccccc1 (configuration not stated),-0.109
10,CCN(CC)P1(=O)OC(c2cc(OC)c(OC)c(OC)c2)=Nc2c1c(C)nn2-c1ccccc1 (configuration not stated),-1.4
11,O=C(N/N=C1\CCc2ccccc21)c1ccccc1Cl,-0.225
12,CCn1c2ccccc2c2nnc(SCC(=O)OCN3C(=O)c4ccccc4C3=O)nc21,-0.087
13,NC(=O)c1ccc(C(F)(F)F)n(Cc2ccc(Cl)cc2)c1=O,-0.45
14,COc1ccc(NC2=Nc3cccc4cccc2c34)cc1OC,4.9 (active)
15,CCc1ccccc1N(C)C(=O)CCc1nc(-c2ccc(C)cc2)no1,2.44
16,Cc1nc2sccc2c(=O)n1-c1cccc(Cl)c1,-0.144
17,O=C1CS/C(=N\c2ccccn2)N1C1CCCCC1,-0.393
18,CCOC(=O)c1ccc(CNCc2ccccc2)cc1,-0.07
19,Cc1ccc(-c2cnc(NC(=O)CCC(=O)N3CCCCC3)n2C)cc1,4.3 (active)
20,O=C(Cn1nnc(-c2ccccc2-n2cnnn2)n1)N1CCCCC1,0.026
